# Compound activity: PubChem, National Center for Advancing Translational Sciences (NCATS)
# TrxR1 inh: qHTS Assay for Inhibitors of Mammalian Selenoprotein Thioredoxin Reductase 1 (TrxR1): qHTS; Thioredoxin reductase 1, cytoplasmic (Rattus norvegicus), O89049; AID 588453, 2011; Potency, µM (highest dose often 114 µM), inactives show top-dose activity change, negative = inhibition, hits mostly inhibitors; hit rate 1% among 390,000; recombinant rTrxR1, NADPH fluorescence consumption, selenite substrate; note: potency is the fitted concentration of half-maximal effect; nearly all actives have a fitted effect of over 65% in size
#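 Rat TrxR1 (90 nM in the dispensed reagent) was pre-reduced with 400 uM NADPH for 5 min at room temperature, then incubated with compound for 15 min. After 400 uM selenite was added, NADPH fluorescence (Ex 340/Em 450 nm) was followed for 8 min.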
# TrxR1 substrate: qHTS Assay for Substrates of Mammalian Selenoprotein Thioredoxin Reductase 1 (TrxR1): qHTS; Thioredoxin reductase 1, cytoplasmic (Rattus norvegicus), O89049; purified TrxR1 substrate turnover, NADPH consumption readout; Potency, µM (highest dose often 114 µM), for inactives: at the top dose activity change, negative = substrate turnover; hit rate 0.01% among 390,000; AID 588456, 2011; note: potency is the fitted concentration of half-maximal effect; nearly all actives have a fitted effect of over 50% in size
#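 Rat TrxR1, dispensed at 90 nM, was prereduced with 400 uM NADPH (final) for 5 min at ~22 deg C, then incubated with compound 15 min before 400 uM selenite. A first-read NADPH fluorescence drop versus no-compound background flagged substrates.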
# PKM2 act: qHTS Assay for Activators of Human Muscle isoform 2 Pyruvate Kinase; purified PKM2, Kinase-Glo ATP luminescence, activation; response scale: 0% is enzyme alone, no compound; Pyruvate kinase PKM (Homo sapiens), P14618; Potency, µM (titrated, usually from 57.5 µM), inactives show top-dose activation, actives largely listed as activators; AID 1631, 2009; hit rate 0.34% among 260,000; note: potency is the fitted concentration of half-maximal effect; nearly all actives have a fitted effect of over 55% in size
#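 Purified hPK-M2 (>95% pure) converted ADP (0.1 mM final) to ATP with 0.5 mM PEP in 50 mM imidazole pH7.2, KCl, MgCl2, Tween 20, BSA; 1 h at room temperature. ATP detected by Kinase-Glo luminescence.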
# GALK inh: qHTS Assay for Inhibitors of Human Galactokinase (GALK) | Potency, µM (highest dose often 57.5 µM), for inactives: top-dose activity change, negative = inhibition, usual class: inhibitors | AID 1868, 2009 | Purified GALK, Kinase-Glo residual ATP luminescence | P51570 | hit rate 0.007% among 270,000; note: potency is the fitted concentration of half-maximal effect
#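 5 nM enzyme, 35 uM ATP, 100 uM galactose, 20 mM HEPES pH8.0, 5 mM MgCl2; 1 h RT; residual ATP by Kinase-Glo Plus luminescence, qHTS format.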
# PI4K2A block: qHTS for small molecular inhibitors of PI4K2A | Phosphatidylinositol 4-kinase type 2-alpha (Homo sapiens), Q9BTU6 | purified PI4K2A, ADP-Glo luminescence, 1 h; active compounds read low | activity change, negative = inhibition, % at 76.9 µM | hit rate 0.13% among 420,000 | AID 1346378, 2018; in the data active = activity change below about -50%; inconclusive = mostly about -30% to -49%;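 note: -100% = wells without enzyme as full effect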
# Target sequence (Q9BTU6 whole entry, looked up): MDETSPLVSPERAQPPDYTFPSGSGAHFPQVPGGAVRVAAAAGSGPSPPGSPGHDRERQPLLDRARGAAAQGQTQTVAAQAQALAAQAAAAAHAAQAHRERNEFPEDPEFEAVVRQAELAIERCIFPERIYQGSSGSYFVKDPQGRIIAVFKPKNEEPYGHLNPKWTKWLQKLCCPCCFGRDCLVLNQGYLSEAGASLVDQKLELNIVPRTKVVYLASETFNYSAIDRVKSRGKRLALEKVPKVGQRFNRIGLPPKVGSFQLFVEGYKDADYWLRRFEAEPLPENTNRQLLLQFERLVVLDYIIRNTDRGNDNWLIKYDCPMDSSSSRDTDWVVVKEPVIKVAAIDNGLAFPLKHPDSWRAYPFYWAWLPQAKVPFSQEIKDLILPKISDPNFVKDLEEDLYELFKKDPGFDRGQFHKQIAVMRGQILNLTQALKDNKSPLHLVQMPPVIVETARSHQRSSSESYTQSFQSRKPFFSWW
#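 ADP-Glo luminescence measured ADP generated by PI4K2A enzyme (4 ug/mL before mixing) with 1.2 mM PI substrate (pre-mix) and 300 microM ATP (pre-mix). Tris pH7.5 buffer with MgCl2, Triton X-100; 1 h reaction at ambient temperature.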
# * hit, by the source's call; ? = inconclusive; · = no result shown; ! = repeats disagree; [ ] = remark or other dose. Rows were chosen to be rich in hits. Some 1.2% of all compounds tested hit in one or more screens of this group. Unless noted, calls come from the whole dose curve; as a rule, active = well fitted curve in the direction sought with a large enough effect; inconclusive = small, poorly fitted or top-dose-only effect, or another doubt; inactive = no such curve, though single readings can be large; an effect the other way counts as inactive or inconclusive. Unless noted, % is set by controls: 0 for no effect and ±100 for the full control effect.
SMILES,TrxR1 inh,TrxR1 substrate,PKM2 act,GALK inh,PI4K2A block
Cc1c(Cl)cnc(NC(=O)COC(=O)[C@@H](NC(=O)c2ccco2)C(C)C)c1Cl,11µM*,8%,·,·,-13
CCOC(=O)Cc1csc(NC(=O)NC2(C(F)(F)F)Oc3ccc(Cl)cc3O2)n1 (stereo unspecified),8.9µM*,8%[57.1 µM],6%,0%,1
Cc1cccc(NC(=O)CSc2nnc(-c3ccco3)c(-c3ccco3)n2)c1,8.9µM*,-5%,9%,-1%,0
COc1cc2c(NC3CCN(C)CC3)nc(N3CCCN(C)CC3)nc2cc1OCCCCCCN(C)C,?,76%,·,·,·
COc1ccccc1NC(=O)CCn1cnc2ccccc2c1=O,41%[57.1 µM],11%[57.1 µM],·,·,-1
CN(C)/[N+]([O-])=N/Oc1ccc([N+](=O)[O-])cc1C(F)(F)F,17%,4%[0.457 µM],·,·,·
C[C@@H](N)P(=O)(O)C[C@H](Cc1ccccc1)C(=O)O,·,·,·,·,-8
CC(=O)Nc1cccc(C(=O)/C=C/c2ccc[nH]2)c1,71µM*,-3%,3%,-4%,-6
COc1ccc(CN(CCN2CCOCC2)C(=O)c2ccc(F)cc2F)cc1OC,·,·,·,·,-3
O=C(CS(=O)c1ccccc1[N+](=O)[O-])Oc1ccc(Br)cc1 (stereo unspecified),?,-3%,-2%,1%,0
Cc1nc(N2CCOCC2)c2c(C(=O)N3CCN(c4cc(Cl)ccc4C)CC3)c(C)oc2n1,21%,-3%,·,·,4
COc1ccc(Cl)cc1NC(=S)NCCCN1CCCC1=O,-29%,2%,-13%,-2%,0
Cc1ccc(C2Nc3cccc4cccc(c34)N2)s1,22µM*,-8%,0%,0%,-26
O=[N+]([O-])C(/C=C(\Cl)[N+](=O)[O-])=C(N1CCCCC1)N1CCCCC1,20µM*,-19%,-10%,-2%,3
COC(=O)c1ccc2c(c1)C(=O)/C(=C/c1ccc(O)cc1)O2,-9%,-7%,7%,0%,-2
O=C(CN1CCNCC1)NC1CCCCC1,·,·,·,·,-4
CC(=O)CCc1oc2ccc(NC(C)=O)cc2c1-c1ccc(C)o1,20µM*,3%,10µM*,1%,-6
O=C(N/N=C\C=C\c1ccco1)c1cncc(Br)c1,50µM*,-16%,17%,-2%,-11
O=C(NCS(=O)(=O)c1ccccc1)c1ccccc1,45µM*,4%,-5%,3%,-2
C[C@@H]1C(=O)N(S(=O)(=O)c2ccccc2[N+](=O)[O-])[C@H]1c1ccc(-c2ccccc2)cc1,10%,5%[57.1 µM],·,·,·
Nc1nnc(CC(=O)N/N=C/c2cc([N+](=O)[O-])cc(Br)c2O)s1,35µM*,-14%,0%,-2%,-5
O=C(Nc1ccc(N2CCCCC2)cc1)c1ccccn1,-25%,?,-73%,24%,-65*
COc1ccc(C(=O)O/N=C(\N)c2ccccc2)cc1,12%,0%,·,24%,-67*
CCCCS(=O)(=O)c1oc(-c2ccc(F)cc2)nc1S(=O)(=O)c1ccc(C)cc1,1.4µM*,6%,·,·,48
CC(C)(C)c1ccc(S(=O)(=O)/N=C2\C=C(NS(=O)(=O)c3ccccc3)C(=O)c3ccccc32)cc1,?,-8%,-4%,-4%,-19
SMILES,TrxR1 inh,TrxR1 substrate,PKM2 act,GALK inh,PI4K2A block
COc1ccc(C[C@@H]2OC3(C=CC(=O)C=C3)O[C@H]2Cc2ccc(OC)cc2)cc1,0.56µM*,-1%,·,·,?
CCOC(=O)CSc1nc2cc3c(cc2c(=O)n1CCCCCC(=O)NCc1ccc(OC)cc1)OCO3,15%[57.1 µM],3%[57.1 µM],·,·,5
CCCCN(CC)C(=O)CCn1c(=O)c2cccn2c2cccnc21,11%,3%,·,·,-3
O=C(O)CCc1ccc(-c2cccs2)o1,?,11%[57.1 µM],21%,-3%,-2
Cc1ccccc1S(=O)Cc1ccc(C(=O)NC2CCCCCC2)o1 (stereo unspecified),16%,4%,·,·,1
O=C(Nc1nc(-c2cc3ccccc3o2)cs1)c1ccc(S(=O)(=O)N2CCCC2)cc1,79µM*,11%,0%,1%,4
CC1=C(C)CS(=O)N(c2ccc(S(N)(=O)=O)cc2)C1 (stereo unspecified),-8%,-4%,7%,-2%,-52*
CCCC(=O)NCc1ccc2c(c1)cc(C)n2C,18%,-4%,-8%,4%,-4
Cc1cc(OCC(=O)Nn2cnnc2)c(C)cc1Br,14µM*,-9%,5%,0%,3
Cc1ccc(C(=O)N2C(=S)C(c3ccc(F)cc3)=NC23CCN(C)CC3)cc1,20µM*,-10%,6%,-3%,1
CC(C)C[C@H]1COc2cc(N3CCCC3)ccc2S(=O)(=O)N1C,·,·,·,·,5
CC[C@@]1(c2cccc(C)c2)C(=O)N(C(=O)OC)N1C(=O)OC,2µM*,4%,2%,·,-1
COc1cc(C2Nc3cccc4cccc(c34)N2)ccc1OC(C)=O,10µM*,1%,7%,1%,?
CN(C)S(=O)(=O)c1ccc(C(=O)Oc2cc(=O)[nH]c3ccccc23)cc1,14µM*,3%,-2%,5%,-1
COc1ccc(Cn2c(-c3ccc(OC)cc3)nc3ccccc32)cc1,2%,2%,-3%,0%,-4
O=C1C[C@@H](c2ccccc2Cl)N1S(=O)(=O)c1ccccc1[N+](=O)[O-],-2%,-3%,·,·,·
C1=Nc2ccccc2/C1=C/c1ccccc1,32%,17%,·,·,·
COc1ccccc1NC(=O)C1CCCN(c2ncnc3onc(-c4ccc(F)cc4)c23)C1 (stereo unspecified),25%[57.1 µM],3%[57.1 µM],·,·,2
Cc1c(CC(=O)N2CCCCC2)c(=O)oc2cc(O)ccc12,56µM*,925%,·,·,-2
O=C(c1cscn1)N1CCC(Oc2cccnc2)CC1,·,·,·,·,1
O=S1(=O)c2c(cccc2N2CCC[C@H]2CO)O[C@@H]2CCN1C2,·,·,·,·,-2
O=C(NC(=S)Nc1ccc2c(c1)OCCO2)c1ccccc1F,?,-5%[57.1 µM],-10%,-2%,2
Cc1ccc(/C=C/C(=O)Nc2nn[nH]n2)o1,50µM*,-19%,6%,0%,2
Cc1ccsc1C(=O)N/N=C/c1ccc2c(c1)OCO2,3%,-6%,-84%,12%,-54*
C#CCOCCOCCOCCNc1nc(N2CCN(C(=O)[C@H](CCCCN)n3cc([C@@H](N)C(C)CC)nn3)CC2)nc(N2CCN(C(=O)[C@H](CCCCN)n3cc([C@@H](N)C(C)CC)nn3)CC2)n1 (stereo partly specified),·,·,·,·,-2
